Where “and” joins values, the source holds several entries; their conditions need not be identical. Equal entries are not always repeated. Among all 5,500 compounds or so, about 2,000 (36%) were called active. About 18% were inconclusive and are not listed. No stated cut-off is given here; in the data, active means normalized growth mostly below about 0.91 (no sharp cut-off); inconclusive means no clear call, values can overlap the other calls; inactive means mostly above about 0.92. The list shows a part of the results.
Experiment: chemical genetic growth profiling, strain panel (AID 1159580);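 further: tested at 20 µM; growth read once vehicle control cultures reached saturation at 30 °C; 1 = growth at the plate median or of vehicle wells; lower values mean less growth of the strain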
Conditions: growth OD

Measured: normalized growth

NCCc1ccc(O)c(O)c1
inactive: S. cerevisiae deletion strains, locus YJL187C, strain SWE1 (second series), hits give low values 0.965 | S. cerevisiae deletion strains, locus YJR043C, strain POL32, hits give low values 1.03 | S. cerevisiae deletion strains, locus YJR066W, strain TOR1, hits give low values 0.958 and 0.96 | S. cerevisiae deletion strains, locus YJR075W, strain HOC1, hits give low values 0.98 and 0.981 | S. cerevisiae deletion strains, locus YKL009W, strain mrt4, hits give low values 0.964 | S. cerevisiae deletion strains, locus YKL068W, hits give low values 0.981 | S. cerevisiae deletion strains, locus YKL085W, strain MDH1 (second series), hits give low values 0.994 | S. cerevisiae deletion strains, locus YKL085W, strain MDH1, hits give low values 0.994 | S. cerevisiae deletion strains, locus YKL160W, strain elf1, hits give low values 1 | S. cerevisiae deletion strains, locus YKR001C, strain vps1, hits give low values 0.995 | S. cerevisiae deletion strains, locus YKR026C, strain gcn3, hits give low values 1 | S. cerevisiae deletion strains, locus YKR091W, strain srl3, hits give low values 1.01 | S. cerevisiae deletion strains, locus YLL001W, strain dnm1, hits give low values 0.983 | S. cerevisiae deletion strains, locus YLL026W, hits give low values 1 | S. cerevisiae deletion strains, locus YLL041C, strain sdh2, hits give low values 0.991 | S. cerevisiae deletion strains, locus YLR027C, strain aat2, hits give low values 1.01 | S. cerevisiae deletion strains, locus YLR039C, strain RIC1, hits give low values 0.99 | S. cerevisiae deletion strains, locus YLR058C, strain SHM2, hits give low values 0.985 | S. cerevisiae deletion strains, locus YLR102C, strain apc9, hits give low values 0.992 | S. cerevisiae deletion strains, locus YLR113W, strain HOG1, hits give low values 1.07 and 1.04 | S. cerevisiae deletion strains, locus YLR221C, strain rsa3, hits give low values 0.982 | S. cerevisiae deletion strains, locus YLR258W, strain gsy2, hits give low values 1 | S. cerevisiae deletion strains, locus YLR262C, strain YPT6 (second series), hits give low values 0.998 | S. cerevisiae deletion strains, locus YLR262C, strain YPT6, hits give low values 0.969 | S. cerevisiae deletion strains, locus YLR268W, strain sec22, hits give low values 1.01 | S. cerevisiae deletion strains, locus YLR320W, strain mms22, hits give low values 1 | S. cerevisiae deletion strains, locus YLR330W, strain CHS5, hits give low values 0.998 | S. cerevisiae deletion strains, locus YLR342W, strain FKS1 (second series), hits give low values 0.981 | S. cerevisiae deletion strains, locus YLR342W, strain FKS1, hits give low values 0.999 | S. cerevisiae deletion strains, locus YLR357W, strain rsc2, hits give low values 0.985 | S. cerevisiae deletion strains, locus YLR370C, strain arc18, hits give low values 1.01 | S. cerevisiae deletion strains, locus YLR371W, strain rom2, hits give low values 0.992 | S. cerevisiae deletion strains, locus YLR384C, strain iki3, hits give low values 0.99 | S. cerevisiae deletion strains, locus YLR418C, strain cdc73, hits give low values 0.999 | S. cerevisiae deletion strains, locus YML016C, strain PPZ1, hits give low values 0.991 | S. cerevisiae deletion strains, locus YML032C, strain rad52, hits give low values 1.01 | S. cerevisiae deletion strains, locus YML120C, strain ndi1, hits give low values 1.01 | S. cerevisiae deletion strains, locus YML124C, strain tub3, hits give low values 1 | S. cerevisiae deletion strains, locus YMR058W, strain fet3, hits give low values 1.02 | S. cerevisiae deletion strains, locus YMR078C, strain ctf18, hits give low values 0.991 | S. cerevisiae deletion strains, locus YMR125W, strain sto1, hits give low values 1.01 | S. cerevisiae deletion strains, locus YMR129W, hits give low values 1.01 | S. cerevisiae deletion strains, locus YMR205C, strain PFK2, hits give low values 1.03 | S. cerevisiae deletion strains, locus YMR223W, strain ubp8, hits give low values 0.972 | S. cerevisiae deletion strains, locus YMR231W, strain pep5, hits give low values 1.01 | S. cerevisiae deletion strains, locus YMR307W, strain GAS1, hits give low values 1.03 | S. cerevisiae deletion strains, locus YNL067W, strain RPL9B, hits give low values 0.968 | S. cerevisiae deletion strains, locus YNL071W, strain lat1, hits give low values 1 | S. cerevisiae deletion strains, locus YNL153C, strain GIM3, hits give low values 0.973 and 0.99 | S. cerevisiae deletion strains, locus YNL175C, strain NOP13, hits give low values 1 | S. cerevisiae deletion strains, locus YNL183C, strain NPR1, hits give low values 1 and 0.946 | S. cerevisiae deletion strains, locus YNL197C, strain WHI3, hits give low values 0.993 | S. cerevisiae deletion strains, locus YNL209W, strain ssb2, hits give low values 1 | S. cerevisiae deletion strains, locus YNL224C, strain SQS1, hits give low values 1 | S. cerevisiae deletion strains, locus YNL233W, strain BNI4, hits give low values 0.984 | S. cerevisiae deletion strains, locus YNL248C, strain rpa49, hits give low values 0.985 | S. cerevisiae deletion strains, locus YNL250W, strain rad50, hits give low values 1 | S. cerevisiae deletion strains, locus YNL271C, strain bni1, hits give low values 0.991 | S. cerevisiae deletion strains, locus YNL298W, strain CLA4, hits give low values 1 | S. cerevisiae deletion strains, locus YNL307C, strain MCK1, hits give low values 1 | S. cerevisiae deletion strains, locus YNL322C, strain KRE1 (second series), hits give low values 0.99 | S. cerevisiae deletion strains, locus YNR049C, strain mso1, hits give low values 1.01 | S. cerevisiae deletion strains, locus YNR052C, strain pop2, hits give low values 1.01 | S. cerevisiae deletion strains, locus YOL012C, strain htz1 0.769 | S. cerevisiae deletion strains, locus YOL147C, strain pex11, hits give low values 0.998 | S. cerevisiae deletion strains, locus YOR001W, strain rrp6, hits give low values 0.997 | S. cerevisiae deletion strains, locus YOR061W, strain CKA2, hits give low values 0.993 | S. cerevisiae deletion strains, locus YOR069W, strain VPS5, hits give low values 0.998 | S. cerevisiae deletion strains, locus YOR080W, strain dia2, hits give low values 1.01 | S. cerevisiae deletion strains, locus YOR083W, strain WHI5 (second series), hits give low values 0.984 | S. cerevisiae deletion strains, locus YOR083W, strain WHI5, hits give low values 1.01 | S. cerevisiae deletion strains, locus YOR106W, strain vam3, hits give low values 0.981 | S. cerevisiae deletion strains, locus YOR136W, strain idh2, hits give low values 0.999 | S. cerevisiae deletion strains, locus YOR144C, strain elg1, hits give low values 0.997 | S. cerevisiae deletion strains, locus YOR184W, strain ser1, hits give low values 0.995 | S. cerevisiae deletion strains, locus YOR231W, strain MKK1, hits give low values 1.07 and 1.04 | S. cerevisiae deletion strains, locus YOR265W, strain rbl2, hits give low values 1.01 | S. cerevisiae deletion strains, locus YOR270C, strain vph1, hits give low values 1.06 | S. cerevisiae deletion strains, locus YOR290C, strain snf2, hits give low values 1.01 | S. cerevisiae deletion strains, locus YOR316C, strain cot1, hits give low values 0.993 | S. cerevisiae deletion strains, locus YPL051W, strain arl3, hits give low values 0.974 | S. cerevisiae deletion strains, locus YPL055C, strain LGE1, hits give low values 0.974 | S. cerevisiae deletion strains, locus YPL078C, strain atp4, hits give low values 1.02 | S. cerevisiae deletion strains, locus YPL106C, strain sse1, hits give low values 0.968 | S. cerevisiae deletion strains, locus YPL240C, strain hsp82, hits give low values 1.01 | S. cerevisiae deletion strains, locus YPL256C, strain CLN2, hits give low values 1.03 and 1.04 | S. cerevisiae deletion strains, locus YPR119W, strain clb2, hits give low values 0.995 | S. cerevisiae deletion strains, locus YPR141C, strain kar3, hits give low values 0.969 | S. cerevisiae deletion strains, locus YPR163C, strain tif3, hits give low values 0.997 | S. cerevisiae deletion strains, locus YPR167C, strain met16, hits give low values 0.999 | S. cerevisiae deletion strains, strain wtn01, hits give low values 0.994 | S. cerevisiae strains, strain wild type, hits give low values 0.993

— PubChem BioAssay AID1159580 (chemical genetic matrix, 2015)
